# Compound activity: PubChem, National Center for Advancing Translational Sciences (NCATS)
# KinaseGlo FLuc: Counterscreen for Luciferase (Kinase-Glo TM) Inhibition; Luciferin 4-monooxygenase (Photuris pensylvanica), Q27757; Kinase-Glo luciferase, ATP luminescence, 8 min; hit rate 0.28% among 200,000; Potency, µM (series often up to 38.3 µM), for the others: at the highest dose activity change, negative = inhibition, actives largely listed as inhibitors; note: % is set by controls: 0 for no effect and ±100 for the full control effect; nearly all actives have a fitted effect of over 60% in size
#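 Compound is pinned into ATP-containing buffer (10 uM ATP, imidazole pH 7.2, 7 mM MgCl2). Kinase-Glo luciferase reagent is then added. Light output is recorded following an 8-min room-temperature incubation.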
# SMN2 splice up: qHTS Assay for Enhancers of SMN2 Splice Variant Expression | AID 1458, 2008 | HEK293 SMN2-luciferase splicing reporter, luminescence, 30-36 h | hit rate 2.8% among 210,000 | Potency, µM (series often up to 46.1 µM), inactives show at the top dose activity change, positive = activation, actives largely listed as activators; note: % of control where 0% means no effect; nearly all actives have a fitted effect of over 55% in size
#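 qHTS luciferase splicing reporter: luminescence rises when SMN2 exon 7 is included in transfected HEK293 cells. Compound exposure lasted 30-36 h at 37C, with 4.5 mM final sodium butyrate as control, followed by a ONE-Glo read.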
# NPC1 promoter act: qHTS Assay for NPC1 Promoter Activators. Huh7 NPC1 promoter luciferase reporter, 24 h. Potency, µM (series often up to 9.22 µM), inactives show at the top dose activation, most hits filed as activators. hit rate 2.4% among 320,000. AID 485313, 2010; note: % of control where 0% means no effect; nearly all actives have a fitted effect of over 60% in size
#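 Luciferase expression driven by the NPC1 promoter was measured in stably transfected Huh7 cells after a 24 h compound incubation, using a luciferase reagent and a luminescence read.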
# ELG1 genotoxic: qHTS screen for small molecules that induce genotoxicity in human embryonic kidney (HEK293T) cells expressing luciferase-tagged ELG1; hit rate 1.3% among 330,000; HEK293T ELG1-luciferase reporter, luminescence, 16 h; Potency, µM (highest dose often 46 µM), inactives show top-dose activity change, positive = activation, most hits filed as activators; note: % of control where 0% means no effect; nearly all actives have a fitted effect of over 60% in size
#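 DMSO vehicle served as control against compound-treated ELG1-luciferase HEK293T cells; exposure lasted 16 hr at 37 °C and 5% CO2, followed by ONE-Glo luminescence detection after 30 min.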
# FLuc modulator: qHTS profiling assay for firefly luciferase inhibitor/activator using purifed enzyme and Km concentrations of substrates (counterscreen for miR-21 project) | Luciferin 4-monooxygenase (Photinus pyralis), P08659 | purified FLuc, Km substrates, luminescence inhibition | Potency, µM (series often up to 57.5 µM), without a hit: top-dose activity change, negative = inhibition, hits mostly inhibitors | hit rate 6.9% among 360,000;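 note: plate controls were vehicle for no effect and reference inhibitor for full effect; nearly all actives have a fitted effect of over 55% in size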
# Target sequence (P08659 whole entry, looked up): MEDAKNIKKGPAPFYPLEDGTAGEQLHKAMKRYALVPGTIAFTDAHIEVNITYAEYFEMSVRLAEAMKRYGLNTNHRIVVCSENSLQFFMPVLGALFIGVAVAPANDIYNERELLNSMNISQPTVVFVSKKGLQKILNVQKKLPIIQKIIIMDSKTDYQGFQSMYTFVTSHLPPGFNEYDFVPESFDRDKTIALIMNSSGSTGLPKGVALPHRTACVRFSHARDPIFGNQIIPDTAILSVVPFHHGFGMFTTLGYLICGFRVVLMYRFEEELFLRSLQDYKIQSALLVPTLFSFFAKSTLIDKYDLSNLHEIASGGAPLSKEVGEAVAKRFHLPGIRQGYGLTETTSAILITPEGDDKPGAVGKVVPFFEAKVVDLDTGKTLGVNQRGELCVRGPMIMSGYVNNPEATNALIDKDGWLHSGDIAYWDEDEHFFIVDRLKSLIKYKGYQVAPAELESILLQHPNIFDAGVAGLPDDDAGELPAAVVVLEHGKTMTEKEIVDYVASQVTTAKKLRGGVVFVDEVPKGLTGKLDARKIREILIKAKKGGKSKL
#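 Purified P. pyralis luciferase, 10 nM final, with Km-level 10 uM D-luciferin and 10 uM ATP in 50 mM Tris acetate pH 7.5, 10 mM Mg acetate, 0.01% Tween-20, 0.05% BSA; 6-point qHTS titration about 60 µM downward; luminescence read.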
# Rab9 prom act: qHTS Assay for Rab9 Promoter Activators; Huh7 Rab9 promoter-luciferase reporter, luminescence, 24 h; Potency, µM (highest dose often 9.22 µM), for inactives: top-dose activation, negative = inhibition, hits mostly activators; hit rate 2.8% among 320,000; AID 485297, 2010; note: % of control where 0% means no effect; nearly all actives have a fitted effect of over 60% in size
#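 Quantitative HTS format; Huh7 Rab9-luciferase reporter cells (1500/well) receive compound 2 h post-plating, incubate 24 h at 37 °C, then get luciferase reagent for 10 min before luminescence reading.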
# Numbers without * were called inactive; ? = inconclusive; nt = not tested or not shown; [ ] = remark or other dose. A selection: hits, their analogues and other compounds. The true share with any hit is near 7.5%. Calls come from the whole dose curve; as a rule, active = well fitted curve in the direction sought with a large enough effect; inconclusive = small, poorly fitted or top-dose-only effect, or another doubt; inactive = no such curve, though single readings can be large; an effect the other way counts as inactive or inconclusive. Potency is the fitted concentration of half-maximal effect.
SMILES,KinaseGlo FLuc,SMN2 splice up,NPC1 promoter act,ELG1 genotoxic,FLuc modulator,Rab9 prom act
COC(=O)COc1ccc(NC(=O)c2ccco2)cc1,nt,nt,-1%,3%,24µM*,3%
COc1ccc(-c2cnnc(N/N=C/c3ccc(O)c(O)c3)n2)cc1,-8%,?,-13%,12%,2.7µM*,-9%
CC(=O)Nc1ccc(NC(=S)NC(=O)C2CC2)cc1,nt,nt,14%,?,-15%,26%
COc1ccc2ccccc2c1/C=N\NC(=O)c1ccc(C)s1,nt,nt,3%,1%,12µM*,-1%
COC(=O)c1sc(NC(=O)COc2ccccc2OC)nc1C,1%,-12%,13%,2%,?,14%
Cc1onc(-c2c(Cl)cccc2Cl)c1C(=O)Nc1ccc(N2CCOCC2)cc1,nt,nt,1%,-1%,1%,-3%
C=CC[C@@H](CC(=O)N[C@@H](CO)Cc1ccccc1)C(=O)N[C@@H](COC(=O)[C@@H](CC=C)Cc1ccc(F)cc1)Cc1ccccc1,nt,nt,nt,18%,nt,nt
N/C(=N\OCc1ccc([N+](=O)[O-])cc1)c1ccccn1,10µM*,0.79µM*,?,0.082µM*,0.38µM*,?
Cc1cc(C)n2nc(-c3ccccc3)cc2n1,-12%,nt,?,?,7.6µM*,3.2µM*
COc1ccc(/C=N/NC(=O)c2cnccn2)cc1O,-13%,13%,3%,?,12µM*,-3%
COc1ccc(CCC(=O)Nc2cc(S(C)(=O)=O)ccc2Cl)cc1,4%,17%,1%,1%,0%,-4%
COc1cccc(OC)c1C(=O)Nc1cccc(-c2ccc(N3CCOCC3)nn2)c1,nt,nt,?,0%,1.5µM*,1.8µM*
CCOc1cccc(C(=O)N/N=C/c2ccoc2)c1,nt,nt,-4%,?,13µM*,1%
CC(=O)c1ccc(NC(=O)c2cc3ccccc3o2)cc1,nt,nt,1µM*,2.6µM*,?,0.63µM*
COc1ccc2oc(-c3ccc(C)c(NC(=O)Cc4ccc(Cl)cc4)c3)nc2c1,nt,4%,nt,nt,-15%,nt
Cc1csc(=O)n1CCC(=O)OCC(=O)NNC(=O)c1ccc(Cl)cc1,nt,nt,8%,1%,0%,1%
CC(C)Oc1ccc(C(=O)NCCc2csc(-c3cccc(F)c3)n2)cc1,nt,nt,nt,nt,24µM*,nt
O=C(Nc1ccccc1)Nc1ccccc1Br,-17%,24%,?,?,24µM*,4µM*
Cc1n[nH]c(C)c1CCNC(=O)C1CCC(=O)N(CCc2cccc(F)c2)C1 (stereo not drawn),nt,nt,0%,0%,-4%,7%
O=c1[nH]c(=O)n([C@H]2C[C@@H](O)[C@@H](CO)O2)cc1C=CBr,nt,nt,3%[46.1 µM],nt,nt,0%[46.1 µM]
COc1ccc(/C=C2\SC(=S)N(CC(=O)Nc3nnc(C)s3)C2=O)cc1,-3%,-9%,-1%,-3%,-19%,-2%
CCCNS(=O)(=O)c1cccc(C(=O)NC2CCCc3ccccc32)c1 (stereo not drawn),16%,-2%,-1%,1%,-1%,-9%
CCOc1ccc(C(=O)Nc2cc(-c3nc4cc(OC)ccc4o3)ccc2C)cc1[N+](=O)[O-],nt,17%,nt,nt,6.7µM*,nt
Cc1ccc(NC(=O)CSc2nnc(C3CC3)n2CC2CCCO2)cc1C (stereo not drawn),nt,nt,-4%,23%,0%,2%
O=C(CCC(=O)c1ccc[nH]1)c1ccc(Cl)cc1,-5%,?,3.2µM*,8.2µM*,12µM*,1.6µM*
SMILES,KinaseGlo FLuc,SMN2 splice up,NPC1 promoter act,ELG1 genotoxic,FLuc modulator,Rab9 prom act
O=C(NCc1cccs1)c1noc2c1CCCCC2,-1%,29%,?,18µM*,?,?
Cc1ccc(N2CCN(C(=O)c3c(C)oc4nc(C)nc(N5CCCC5)c34)CC2)c(C)c1,nt,nt,nt,nt,-3%,nt
Cc1cc(C)n(CC(=O)Nc2cc(F)ccc2F)c(=O)c1C#N,nt,nt,nt,nt,-6%,nt
CC(=O)Nc1ccc(/C=N/NC(N)=S)cc1,3%[39.9 µM],nt,nt,nt,nt,nt
CCn1cnc2sc(-c3ccccc3)cc2c1=O,-4%,10µM*,1.3µM*,3.7µM*,6µM*,2.8µM*
COc1cccc(CNC(=O)Cn2c(=O)ccc3cc(S(=O)(=O)N4CCCC4)ccc32)c1,nt,nt,nt,nt,-2%,nt
CCOC(=O)c1c(SCC(=O)Nc2nccs2)nc(C)c(C)c1C,nt,nt,2.8µM*,?,-1%,2.5µM*
CC(C)CCOCC(=O)Nc1cccc(C(=O)O)c1,-4%,14µM*,0.71µM*,?,5.4µM*,0.5µM*
CCOC(=O)c1ccc(NC(=O)N2CCCCC2)cc1,-1%,?,2.5µM*,10µM*,13µM*,3.2µM*
CCOc1ccc(Nc2nc3ccccc3c3nnc(CC)n23)cc1,nt,-13%,nt,nt,-4%,nt
C=CCc1ccc(OCCCCOc2ccc(C(=O)O)cc2)c(OC)c1,-2%,18%,-4%,0%,13µM*,2%
CC(=O)c1ccc(NC(=O)/C=C/c2ccc(C)cc2)cc1,10%,12%,-5%,10%,?,-8%
Cc1cc(C)cc(NC(=O)Nc2ccc(-n3ccc(C(F)(F)F)n3)cc2)c1,nt,nt,?,-10%,-11%,2%
COc1cccc(/C=N/NC(=O)CNC(=O)CCc2ccccc2)c1O,nt,nt,-8%,?,9.5µM*,-13%
Cc1ccc(-n2nnnc2SCC(=O)NC(=O)Nc2ccc3c(c2)OCCO3)cc1,2%,19%,28%,15%,21µM*,?
CC#CCCCC(=O)Nc1cccc(C(=O)O)c1,-1%,?,?,12%,24µM*,3.2µM*
Cc1ccc(NC(=O)c2c(C)oc3ncn(C)c(=O)c23)cc1F,nt,nt,nt,nt,-2%,nt
Oc1c(Br)cc(Br)cc1C=Nc1ccc2c(c1)OCCO2,-10%,0%,1%,?,24µM*,4%
COc1cccc(C(=O)Nc2ccncc2)c1,-7%,nt,-2%,-5%,-8%,3%
Cc1cc(C(=O)Nc2ccccc2C(=O)O)ccc1NC(=O)COc1cccc([N+](=O)[O-])c1,1%,nt,-1%,3%,24µM*,-3%
O=C(CCOc1ccccc1)Nc1ccccc1F,nt,nt,6%,13%,-18%,3%
CCS(=O)(=O)N1CCc2cc(C(=O)Nc3cc(C(F)(F)F)ccc3Cl)ccc21,nt,nt,nt,nt,-13%,nt
